# From PubChem BioAssay (EPA / NIEHS)
# Inconclusive results are not listed. Activity calls are given as the source filed them. Rule for the calls, unless noted: active = hit-call score of the fitted dose curve at least 0.9, where 1 is the maximum; inconclusive = response in the unintended direction; inactive = score below 0.9.
# Columns and labels:
# [1] = ACEA_ER_AUC_viability: ACEA Biosciences xCELLigence Real-Time Cell Analysis on Estrogen Receptor Agonism for Viability (AID 2283782);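 note: hit means loss of impedance signal meaning reduced cell growth or viability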
# Summary of the method: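 Continuous-exposure impedance cell analysis uses T-47D cells in charcoal-stripped serum, eight 1:4 dilutions topping at 100 uM final, biological duplicate. Area under the growth curve at 80 h is fitted against DMSO baseline.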
# [2] = CCTE_Harrill_HTTr_Viability_MCF7: CCTE's 6-hour Cell Viability Assessment for the High-Throughput Transcriptomics (HTTr) Platform, in MCF-7 cells cultured in DMEM + 10% fetal bovine serum, Harrill Lab (AID 2284010; active = hit-call score of the fitted dose curve at least 0.9, where 1 is the maximum; inactive = score below 0.9)
# Summary of the method: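 Eight-point concentration series, six-hour exposure. Propidium iodide exclusion imaged to assess membrane integrity as a cytotoxicity readout; bidirectional fitting was done with DMSO as negative control and activity baseline.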
# [3] = CCTE_Harrill_HTTr_Apoptosis_MCF7: CCTE's 6-hour Apoptosis Assessment for the High-Throughput Transcriptomics (HTTr) Platform, in MCF-7 cells cultured in DMEM + 10% fetal bovine serum, Harrill Lab (AID 2284011; active = hit-call score of the fitted dose curve at least 0.9, where 1 is the maximum; inactive = score below 0.9)
# Summary of the method: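 MCF-7 (DMEM + 10% FBS), 384-well; 8-pt dilution series, 6 h chemical exposure; caspase-3/7 activation via CellEvent Caspase 3/7 Green, HCI; bidirectional fit vs DMSO.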
# [4] = CCTE_Harrill_HTTr_CellCount_MCF7: CCTE's Cell Proliferation Assessment for the High-Throughput Transcriptomics (HTTr) Platform, Harrill Lab (AID 2284012);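 note: count of Hoechst-stained nuclei per well by high-content imaging in MCF-7 cells; cells exposed to compound for six hours; intended direction is loss of nuclei count meaning fewer cells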
# Summary of the method: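 For this full-screen endpoint, MCF-7 cultures received eight compound dilutions for six hours. Well nuclei counts from Hoechst imaging were analyzed relative to DMSO.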
# [5] = molecular target: Cellular tumor antigen p53 (Homo sapiens) (UniProt P04637); assay: TOX21_p53_BLA_p2_ratio: Tox21 HCT-116 p53 Agonism Beta-lactamase Assay, Ratio, Phase 2 (AID 2283592)
# Summary of the method: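 Plated HCT116 p53-bla cells (4000/well) received compound after 5 h, then 16 h at 37C/5% CO2. CCF4-AM added, 2 h RT. Ratio of 460 to 530 nm emission taken as the p53 reporter signal.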
# [6] = molecular target: Cellular tumor antigen p53 (Homo sapiens) (UniProt P04637); assay: TOX21_p53_BLA_p3_ratio: Tox21 HCT-116 p53 Agonism Beta-lactamase Assay, Ratio, Phase 3 (AID 2283596)
# Summary of the method: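 Cells were seeded at 4000/well, rested 5 h at 37C, then dosed with DMSO compound solutions (217-fold dilution) for 16 h. CCF4-AM substrate was loaded for 2 h at room temperature, and the 460/530 nm emission ratio was fitted for gain of signal versus DMSO.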
# [7] = TOX21_p53_BLA_p4_viability: Viability Assessment in the Tox21 HCT-116 p53 Agonism Beta-lactamase Assay, Phase 4 (AID 2283597);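 note: hits lower the luminescence signal meaning cytotoxicity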
# Summary of the method: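 Readout: ATP luminescence (CellTiter-Glo), measured 30 min after reagent addition at RT. The reagent followed a 2 h CCF4-AM incubation, and the cells had been exposed to compound for 16 h at 37C.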
# [8] = molecular target: Cellular tumor antigen p53 (Homo sapiens) (UniProt P04637); assay: TOX21_p53_BLA_p5_ratio: Tox21 HCT-116 p53 Agonism Beta-lactamase Assay, Ratio, Phase 5 (AID 2283599)
# Summary of the method: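 HCT-116 cells carrying a p53-inducible beta-lactamase reporter were seeded at 4000 cells/well and dosed after 5 h with compound in DMSO (217-fold dilution). After 16 h at 37C, CCF4-AM substrate was added for 2 h, and the 460/530 nm emission ratio was scored as gain-of-signal versus DMSO.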
# [9] = TOX21_p53_BLA_p3_viability: Viability Assessment in the Tox21 HCT-116 p53 Agonism Beta-lactamase Assay, Phase 3 (AID 2283593);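 note: cells exposed to compound for 16 h before reading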
# Summary of the method: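 HCT-116 cells (4000/well) rested 5 h at 37C, then got DMSO compounds by pin tool (217-fold dilution) for 16 h at 37C, 5% CO2. After the bla read, CellTiter-Glo was added and luminescence read at 30 min, room temperature.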
# [10] = TOX21_p53_BLA_p5_viability: Viability Assessment in the Tox21 HCT-116 p53 Agonism Beta-lactamase Assay, Phase 5 (AID 2283600)
# Summary of the method: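 Workflow: seed 4000 cells per well, wait 5 h, add compounds (DMSO, 217-fold dilution), incubate 16 h, load CCF4-AM 2 h, add CellTiter-Glo, read luminescence after 30 min.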
# [11] = molecular target: Cellular tumor antigen p53 (Homo sapiens) (UniProt P04637); assay: TOX21_p53_BLA_p4_ratio: Tox21 HCT-116 p53 Agonism Beta-lactamase Assay, Ratio, Phase 4 (AID 2283601)
# Summary of the method: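 HCT116 cells carrying an inducible beta-lactamase reporter were plated at 4000 cells/well, rested 5 h, then exposed to compounds in DMSO (217-fold dilution) for 16 h at 37C. CCF4-AM substrate was loaded 2 h at room temperature; 460/530 nm emission ratio scored gain-of-signal versus DMSO.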
# Sequence of Cellular tumor antigen p53 (Homo sapiens) (P04637 whole entry, looked up): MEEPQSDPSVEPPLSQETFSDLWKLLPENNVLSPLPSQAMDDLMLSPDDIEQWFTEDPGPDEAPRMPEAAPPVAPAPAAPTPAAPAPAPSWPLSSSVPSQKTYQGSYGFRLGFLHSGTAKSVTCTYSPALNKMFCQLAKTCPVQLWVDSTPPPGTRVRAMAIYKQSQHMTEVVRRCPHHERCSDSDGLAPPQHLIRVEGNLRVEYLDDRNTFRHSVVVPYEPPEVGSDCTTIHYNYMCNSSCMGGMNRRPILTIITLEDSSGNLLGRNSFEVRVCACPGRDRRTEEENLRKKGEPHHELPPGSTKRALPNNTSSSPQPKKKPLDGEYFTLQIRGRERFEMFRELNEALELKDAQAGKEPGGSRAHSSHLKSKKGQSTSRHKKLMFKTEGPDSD
structure (smiles),measurement,setting,value
O=C(c1ccc(Cl)cc1)c1ccc(Cl)cc1,outcome,[1],inactive
same,outcome,[2],inactive
same,outcome,[3],inactive
same,outcome,[4],inactive
COCCOC(=O)CC#N,AC50,[1],50 µM (active)
CCN1CCCC1CNC(=O)c1cc(S(N)(=O)=O)ccc1OC (stereo not given),outcome,[2],inactive
same,outcome,[3],inactive
C[Si](Cl)(c1ccccc1)c1ccccc1,outcome,[5],inactive
same,outcome,[6],inactive
same,outcome,[7],inactive
same,outcome,[8],inactive
CCCCOC(=O)CC#N,outcome,[5],inactive
same,outcome,[9],inactive
same,outcome,[10],inactive
same,outcome,[11],inactive
CN1CCN(C2=Nc3ccccc3Sc3ccc(Cl)cc32)CC1,outcome,[5],inactive
same,outcome,[6],inactive
O=C(NCCCN1CCOCC1)c1ccc(Cl)cc1,outcome,[5],inactive
same,outcome,[6],inactive
O=C1CCCC(=O)C1,outcome,[5],inactive
same,outcome,[6],inactive
N[C@@H](CCC(=O)Nc1ccc([N+](=O)[O-])cc1)C(=O)O,outcome,[5],inactive
same,outcome,[6],inactive
same,outcome,[7],inactive
same,outcome,[8],inactive
CN1CCN(c2c(F)cc3c(=O)c(C(=O)O)cn4c3c2SCC4)CC1,outcome,[5],inactive
same,outcome,[6],inactive
CNC(=O)c1ccccc1,outcome,[5],inactive
same,outcome,[9],inactive
same,outcome,[11],inactive
CCC(C)(C)CC,outcome,[5],inactive
same,outcome,[6],inactive
same,outcome,[7],inactive
same,outcome,[8],inactive
C=Cc1ccccn1,outcome,[5],inactive
same,outcome,[6],inactive
same,outcome,[7],inactive
CCC(C)(CN(C)C)OC(=O)c1ccccc1 (stereo not given),outcome,[5],inactive
same,outcome,[6],inactive
same,outcome,[7],inactive
same,outcome,[8],inactive
CCOCCC(=O)OCC,outcome,[5],inactive
same,outcome,[9],inactive
same,outcome,[11],inactive
Cc1cc(O)ccc1N,outcome,[5],inactive
same,outcome,[6],inactive
same,outcome,[7],inactive
same,outcome,[8],inactive
Oc1ccc(C2CNCCc3c2cc(O)c(O)c3Cl)cc1 (stereo not given),outcome,[5],inactive
same,outcome,[6],inactive
same,outcome,[7],inactive
O=C1CC[C@@H](C(=O)N[C@H]2C[C@@H]2c2ccccc2)N1,outcome,[5],inactive
same,outcome,[9],inactive
same,outcome,[10],inactive
same,outcome,[11],inactive
